The values that follow come from PubChem BioAssay (NCI).

About 79,000 compounds went through this panel and 15% of them were active in at least one assay; those are over-represented in the sample as a whole. Values without a mark were called inactive. Calls of active or inactive are those of the source. Cut-off read from the data, not from the text of the source: active = growth inhibition above about 70%; inactive = the rest.

Assay [1] is described as follows: NCI Yeast Anticancer Drug Screen. Data for the rad50 strain (AID 155).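 Note: 0% = growth of vehicle-only cultures of the same strain.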 Particulars: S. cerevisiae rad50 strain growth inhibition, stronger effect = higher value. In outline: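 Relative growth inhibition (compound vs vehicle) was measured in yeast with a defined repair-gene alteration.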
Assay [2] in a line: NCI Yeast Anticancer Drug Screen. Data for the mec2-1 strain (AID 157). Particulars: S. cerevisiae mec2-1 strain, stronger effect = higher value. In outline: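 Compounds were applied to mec2-1 yeast cells. Their growth was then compared with that of vehicle-treated cultures to give growth inhibition.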
Assay [3] can be described thus: NCI Yeast Anticancer Drug Screen. Data for the sgs1 mgt1 strain (AID 161).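 Note: 0% = growth of cultures given vehicle only.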 Particulars: S. cerevisiae sgs1 mgt1 strain, stronger effect = higher value. The method in brief:
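Compounds are added to genetically altered yeast, and growth is compared with cultures given vehicle alone to give percent inhibition.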

The nature of assay [4]: NCI Yeast Anticancer Drug Screen. Data for the cln2 rad14 strain (AID 165).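 Note: 0% = growth equal to vehicle treated cultures.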 Particulars: S. cerevisiae cln2 rad14 strain, stronger effect = higher value. The method in brief:
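Strain: cln2 rad14 yeast, altered in cell cycle control and DNA damage repair. Read-out: growth inhibition vs vehicle.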

Assay [5] can be described thus: NCI Yeast Anticancer Drug Screen. Data for the bub3 strain (AID 167). The settings on record: S. cerevisiae bub3 mutant strain, stronger effect = higher value. In outline: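 Screening used yeast with an engineered genetic alteration affecting cell cycle control. Compound-exposed cultures were compared with vehicle cultures, and reduced growth was taken as inhibition.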
Assay [6] is described as follows: NCI Yeast Anticancer Drug Screen. Data for the mlh1 rad18 strain (AID 175). The settings on record: S. cerevisiae mlh1 rad18 strain growth inhibition, stronger effect = higher value. In outline: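 A repair-deficient yeast strain is exposed to test compound, and growth is scored relative to vehicle-treated controls.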
[7] abbreviates: at 5.0 µM (retest, dose inferred, filed as 0.5).
[8] abbreviates: at 50.0 µM (retest, dose inferred, filed as 5.0).

`CCOC(=O)Nc1cc2c(cn1)[nH]c1ccccc12`: the growth inhibition in assay [1] (setting [7]) is -3%; in assay [1] (setting [8]), 46%; in assay [1] (at 50.0 µM), -0.8%; in assay [2] (setting [7]), 7%; in assay [2] (setting [8]) it was 72% (active); in assay [2] (at 50.0 µM), -12.2%. In addition, the growth inhibition in assay [3] (setting [7]) was -1%; in assay [3] (setting [8]), 52%; in assay [3] (at 50.0 µM), 8.35%; in assay [4] (setting [7]), 1%; in assay [4] (setting [8]), 25%; in assay [4] (at 50.0 µM), -0.4%. In addition, the growth inhibition in assay [5] (setting [7]) is 2%; in assay [5] (setting [8]), 38%; in assay [5] (at 50.0 µM), 3.25%; in assay [6] (setting [7]) it was 5%; in assay [6] (setting [8]), 86% (active); in assay [6] (at 50.0 µM), 5.3%.
`Cc1ccc(-n2c(CSc3ccc(Cl)cc3)nnc2SCc2nc3ccccc3[nH]2)cc1`: the growth inhibition was -22% in assay [1] (setting [7]); 8% in assay [1] (setting [8]); 46.9% in assay [1] (at 50.0 µM); -16% in assay [2] (setting [7]); -9% in assay [2] (setting [8]); 73.1% (active) in assay [2] (at 50.0 µM). For the same compound, the growth inhibition was -28% in assay [3] (setting [7]); 7% in assay [3] (setting [8]); 42.7% in assay [3] (at 50.0 µM); -4% in assay [4] (setting [7]); 5% in assay [4] (setting [8]); 70.5% (active) in assay [4] (at 50.0 µM). Further, the growth inhibition in assay [5] (setting [7]) is 1%; in assay [5] (setting [8]), -3%; in assay [5] (at 50.0 µM) it was 3.9%; in assay [6] (setting [7]), 2%; in assay [6] (setting [8]) it was -4%; in assay [6] (at 50.0 µM) it was 66.6%.
For the compound `CC(=O)O[C@H]1[C@@H]2CC(C)(C)CC2=C(C=O)C2(C=O)CC12C` (stereo not given in full), the growth inhibition in assay [1] (setting [7]) was 40%; in assay [1] (setting [8]) it was 99% (active); in assay [1] (at 50.0 µM) it was 99.5% (active); in assay [2] (setting [7]) it was 65%; in assay [2] (setting [8]) it was 100% (active); in assay [2] (at 50.0 µM), 99.5% (active). Also, the growth inhibition in assay [3] (setting [7]) was 62%; in assay [3] (setting [8]), 99% (active); in assay [3] (at 50.0 µM), 99.7% (active); in assay [4] (setting [7]) it was 37%; in assay [4] (setting [8]), 99% (active); in assay [4] (at 50.0 µM) it was 99.2% (active). For the same compound, the growth inhibition was 54% in assay [5] (setting [7]); 99% (active) in assay [5] (setting [8]); 46.8% in assay [5] (at 50.0 µM); 55% in assay [6] (setting [7]); 99% (active) in assay [6] (setting [8]); 99.7% (active) in assay [6] (at 50.0 µM).
Consider `O=c1cccccc1[O-].O=c1cccccc1[O-].O=c1cccccc1[O-].[Ce+3]`, for which the growth inhibition in assay [1] (setting [7]) is 31%; in assay [1] (setting [8]), 31%; in assay [1] (at 50.0 µM) it was 90% (active); in assay [2] (setting [7]), 20%; in assay [2] (setting [8]) it was 20%; in assay [2] (at 50.0 µM) it was 92% (active). In addition, the growth inhibition in assay [3] (setting [7]) is 13%; in assay [3] (setting [8]) it was 13%; in assay [3] (at 50.0 µM) it was 85% (active); in assay [4] (setting [7]), 16%; in assay [4] (setting [8]), 16%; in assay [4] (at 50.0 µM), 90.4% (active). In addition, the growth inhibition in assay [5] (setting [7]) was 10%; in assay [5] (setting [8]) it was 10%; in assay [5] (at 50.0 µM) it was 91.2% (active); in assay [6] (setting [7]) it was 26%; in assay [6] (setting [8]), 26%; in assay [6] (at 50.0 µM), 88.5% (active).
For the compound `Cc1cccc(/C=N/NC(=S)Nc2ccccc2)n1`, the growth inhibition in assay [1] (setting [7]) was -19%; in assay [1] (setting [8]) it was 99% (active); in assay [1] (at 50.0 µM), 89.2% (active); in assay [2] (setting [7]), -49%; in assay [2] (setting [8]) it was 99% (active); in assay [2] (at 50.0 µM) it was 92.8% (active). Also, the growth inhibition in assay [3] (setting [7]) is -42%; in assay [3] (setting [8]), 99% (active); in assay [3] (at 50.0 µM) it was 91.2% (active); in assay [4] (setting [7]), -37%; in assay [4] (setting [8]) it was 99% (active); in assay [4] (at 50.0 µM) it was 91.8% (active). The growth inhibition in assay [5] (setting [7]) was -42%; in assay [5] (setting [8]), 100% (active); in assay [5] (at 50.0 µM), 92% (active); in assay [6] (setting [7]), -30%; in assay [6] (setting [8]), 100% (active); in assay [6] (at 50.0 µM), 89.3% (active).
In the case of `OC(C/C(CNNc1ccccc1)=N/Nc1ccccc1)(C(F)(F)F)C(F)(F)F`, the growth inhibition in assay [1] (setting [7]) is 6%; in assay [1] (setting [8]), -9%; in assay [1] (at 50.0 µM), 71.2% (active); in assay [2] (setting [7]), -2%; in assay [2] (setting [8]), 76% (active); in assay [2] (at 50.0 µM), 83.8% (active). Further, the growth inhibition in assay [3] (setting [7]) was -6%; in assay [3] (setting [8]) it was 5%; in assay [3] (at 50.0 µM) it was 69.2%; in assay [4] (setting [7]), 2%; in assay [4] (setting [8]), 75% (active); in assay [4] (at 50.0 µM), 55.4%. Besides, the growth inhibition was -1% in assay [5] (setting [7]); 59% in assay [5] (setting [8]); 74.6% (active) in assay [5] (at 50.0 µM); 14% in assay [6] (setting [7]); 78% (active) in assay [6] (setting [8]); 89% (active) in assay [6] (at 50.0 µM).
As to `Clc1ccc2ns[s+]c2c1`, the growth inhibition in assay [1] (setting [7]) was 8%; in assay [1] (setting [8]), 78% (active); in assay [1] (at 50.0 µM) it was 73.7% (active); in assay [2] (setting [7]) it was 13%; in assay [2] (setting [8]) it was 93% (active); in assay [2] (at 50.0 µM), 48.1%. Also, the growth inhibition in assay [3] (setting [7]) was 12%; in assay [3] (setting [8]), 86% (active); in assay [3] (at 50.0 µM) it was 80.6% (active); in assay [4] (setting [7]) it was 21%; in assay [4] (setting [8]), 49%; in assay [4] (at 50.0 µM), 47.8%. Besides, the growth inhibition in assay [5] (setting [7]) is 26%; in assay [5] (setting [8]), 96% (active); in assay [5] (at 50.0 µM), 72.3% (active); in assay [6] (setting [7]), 17%; in assay [6] (setting [8]), 85% (active); in assay [6] (at 50.0 µM), -27.7%.
Regarding `CC(C)N(CCO)CC(O)Cn1cnc2c(N)ncnc21` (stereo not given) (tested in a mixture with another compound), the growth inhibition in assay [1] (setting [7]) was -17%; in assay [1] (setting [8]) it was 0%; in assay [1] (at 50.0 µM) it was -37.5%; in assay [2] (setting [7]) it was -9%; in assay [2] (setting [8]) it was -8%; in assay [2] (at 50.0 µM), 7.75%. Also, the growth inhibition in assay [3] (setting [7]) was -14%; in assay [3] (setting [8]), 1%; in assay [3] (at 50.0 µM), -15.6%; in assay [4] (setting [7]), -18%; in assay [4] (setting [8]), -6%; in assay [4] (at 50.0 µM), 40.2%. Further, the growth inhibition is -8% in assay [5] (setting [7]); -6% in assay [5] (setting [8]); -4.65% in assay [5] (at 50.0 µM); -8% in assay [6] (setting [7]); -5% in assay [6] (setting [8]); 43% in assay [6] (at 50.0 µM).
With `O=c1oc2ccccc2c(O)c1C1=N/C(=N/N=C/c2ccc(Cl)cc2)SC1`, the growth inhibition in assay [1] (setting [7]) is -6%; in assay [1] (setting [8]), 97% (active); in assay [1] (at 50.0 µM), 64.2%; in assay [2] (setting [7]) it was -3%; in assay [2] (setting [8]), 98% (active); in assay [2] (at 50.0 µM), 30.7%. Besides, the growth inhibition in assay [3] (setting [7]) was -3%; in assay [3] (setting [8]), 97% (active); in assay [3] (at 50.0 µM), 4.05%; in assay [4] (setting [7]), 0%; in assay [4] (setting [8]), 95% (active); in assay [4] (at 50.0 µM), 50.2%. Further, the growth inhibition in assay [5] (setting [7]) was -1%; in assay [5] (setting [8]), 97% (active); in assay [5] (at 50.0 µM) it was 98.5% (active); in assay [6] (setting [7]) it was 1%; in assay [6] (setting [8]), 97% (active); in assay [6] (at 50.0 µM), 47.2%.
`O=C(COc1ccc2ccccc2c1)NC1c2ccccc2Oc2ccccc21`: the growth inhibition is 77% (active) in assay [1] (setting [7]); 93% (active) in assay [1] (setting [8]); 74.2% (active) in assay [1] (at 50.0 µM); 91% (active) in assay [2] (setting [7]); 97% (active) in assay [2] (setting [8]); 17.4% in assay [2] (at 50.0 µM). Further, the growth inhibition in assay [3] (setting [7]) was 95% (active); in assay [3] (setting [8]), 97% (active); in assay [3] (at 50.0 µM) it was 69.3%; in assay [4] (setting [7]) it was 98% (active); in assay [4] (setting [8]), 94% (active); in assay [4] (at 50.0 µM), 12%. Besides, the growth inhibition in assay [5] (setting [7]) is 92% (active); in assay [5] (setting [8]), 96% (active); in assay [5] (at 50.0 µM), 15.6%; in assay [6] (setting [7]), 82% (active); in assay [6] (setting [8]) it was 96% (active); in assay [6] (at 50.0 µM) it was 63%.
